# Screening results deposited in PubChem by Sanford-Burnham Center for Chemical Genomics.
# Hits are enriched below; roughly 31% of the tested compounds scored in any of these assays.
# CYP2C19 act – increases human CYP2C19 enzyme activity. AID 1025. activation factor at 5 µM. P33261. 96,000 tested, under 10 active. recombinant CYP2C19, luciferin-H EGE luminescence; stronger effect = higher value; 0 = fully inhibited enzyme, 1 = untreated enzyme;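 active = activation factor of at least 2 at 5 µM in the primary screen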;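 also: 0 = wells with 2.5 mM tranylcypromine and 1 = vehicle-only wells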
# CYP2C9 inhib – inhibitors of human CYP2C9 | P11712 | CYP2C9 Supersomes, luciferin-H conversion, luminescence | inhibition, % at 5 µM | hit rate 20% among 96,000 | AID 777;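 active = blocking of liver enzyme CYP2C9 beyond about 50% at 5 µM, limit read from the data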
# Target sequence (P11712 whole entry, looked up): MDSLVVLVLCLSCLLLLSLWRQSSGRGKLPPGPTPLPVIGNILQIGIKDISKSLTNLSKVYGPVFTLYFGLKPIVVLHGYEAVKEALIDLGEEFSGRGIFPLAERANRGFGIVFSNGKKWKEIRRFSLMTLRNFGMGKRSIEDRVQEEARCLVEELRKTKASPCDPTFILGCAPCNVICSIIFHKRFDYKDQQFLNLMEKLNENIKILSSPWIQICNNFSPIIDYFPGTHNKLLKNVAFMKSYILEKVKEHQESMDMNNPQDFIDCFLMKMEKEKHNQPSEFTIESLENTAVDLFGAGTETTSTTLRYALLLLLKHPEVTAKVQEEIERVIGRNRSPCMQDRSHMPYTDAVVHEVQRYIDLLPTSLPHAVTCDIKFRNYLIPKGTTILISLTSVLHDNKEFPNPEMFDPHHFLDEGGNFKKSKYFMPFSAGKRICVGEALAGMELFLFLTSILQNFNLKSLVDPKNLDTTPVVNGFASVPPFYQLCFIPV
# CYP2C19 inhib – human CYP2C19 inhibition; AID 778; CYP2C19 Supersomes, luciferin-H EGE luminescence, 30 min; hit rate 21% among 96,000; P33261; inhibition, % at 5 µM;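 active = CYP2C19 inhibition above a set limit at 5 µM in the primary screen, cut at about 50% in these data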;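 also: plate controls were negative control wells for no effect and 2.5 mM tranylcypromine positive control for full effect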
# PLAP act – activators of human placental alkaline phosphatase; activation fold at 20 µM; hit rate 1.2% among 96,000; purified PLAP enzyme, luminescent substrate read-out; stronger effect = higher value; AID 696; in the data active = activation fold above about 2
# CYP2C9 activ – CYP2C9 (human) activation; recombinant CYP2C9, luciferin-H conversion, luminescence; stronger effect = higher value; factor 1 = untreated enzyme, 0 = blocked; activation factor at 5 µM; hit rate 1.4% among 96,000; AID 1024;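 active = activation factor of 2 or more for CYP2C9 at a 5 µM dose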;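 also: 0 = sulfaphenazole-blocked wells and 1 = vehicle-only wells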
# Active calls of the source: *; . = not tested or not shown.
SMILES,CYP2C19 act,CYP2C9 inhib,CYP2C19 inhib,PLAP act,CYP2C9 activ
N#Cc1c(-n2ccnc2)cccc1-n1ccnc1,0.2,94.5*,80.7*,0.9,0.1
O=C1CN(c2ccc(Cl)cc2)C(=O)CN1NC(=S)Nc1ccc(Cl)cc1,1.1,-6.2,-12.9,1,1.1
COc1ccccc1CCNC(=O)C1CCCO1 (stereo not given),1,-16.7,-3.5,1.1,1.2
CC1=C(C(=O)Nc2cc(-c3cccc(F)c3)[nH]n2)C2(CCCCC2)OC1=O,0.5,83.1*,51.6*,1.1,0.2
CCOc1ccc(S(=O)(=O)Nc2cccc(OC)c2)cc1,0.3,56.0*,68.9*,1.1,0.4
Cn1c(-c2ccc(Br)cc2)cnc1NCc1cccnc1,0.6,23.0,37.1,1.1,0.8
CCCCNC(=O)CCn1nc(-c2ccccc2)ccc1=O,1.1,-6.6,-5.6,1,1.1
C=CCn1c(SCc2ccc3nonc3c2)nnc1-c1cccs1,0,75.8*,99.4*,1.2,0.2
O=C(N/N=C/c1cccc(C(F)(F)F)c1)C1CCN(c2ncc(C(F)(F)F)cc2Cl)CC1,1.1,-60.7,-11.4,0.9,1.6
CC(=O)Nc1ccc(OCC(O)Cn2c(C)nc3ccccc32)cc1 (stereo not given),0.6,45.4,38.7,1,0.5
CCNc1nc(SCC(=O)OC)nc(N2CCOCC2)n1,1,2.8,1.2,0.9,1
COc1cccc(/C=N/n2c(SC)nnc2-c2ccccc2)c1OC,0.1,90.8*,91.4*,1.4,0.1
CCCCOc1ccc(S(=O)(=O)Nc2cc(OC)ccc2OC)cc1,0.1,74.1*,85.8*,1.2,0.3
CC/C(=N\O)c1ccc(O)c(OC)c1,1,-2.2,2.7,0.9,1
CC1(C)CCCC2=C1CC1C(=O)N(Cc3cccnc3)C(=O)C1C2 (stereo not given),0.7,32.0,28.3,1.1,0.7
CCCCN(CC)c1nc(N)c(C#N)c(CC#N)c1C#N,0.4,85.1*,63.9*,1.4,0.1
Cn1c(=O)oc2cc(S(=O)(=O)N3CCCc4ccccc43)ccc21,0.7,-19.8,29.0,1,1.2
CC(C(=O)N1CCOCC1)(c1ccccc1)c1ccccc1,0.1,24.4,93.5*,1.2,0.8
CC(=O)c1c(C(C)=O)c(C)n(-c2nc(-c3ccc(C)c(C)c3)c(C)s2)c1C,1,4.3,-0.7,1.3,1
CCOC(=O)C1CCN(C(=O)CCNC(=O)Cn2ccc3ccccc3c2=O)CC1,1,-10.6,4.9,1.1,1.1
O=C(c1cccc(-c2nnc(-c3ccccc3)o2)c1)N1CCCCC1,0.4,62.4*,55.6*,1.1,0.4
CC1=C(C(=O)N2CCCCC2)C2(CCC(C)CC2)OC1=O (stereo not given),0.5,-0.6,50.7*,1.1,1
CCC(CC)C(=O)NCCNC(=O)C(CC)CC,0.9,6.0,6.1,0.9,0.9
COCCN(C(=O)Nc1ccc(OC)cc1OC)C1CCN(C(C)=O)CC1,1.1,0.7,-11.0,1.2,1
O=[N+]([O-])c1cccc(C(=Nc2ccc(Cl)cc2)NO)c1,0.1,71.3*,87.9*,0.7,0.3
SMILES,CYP2C19 act,CYP2C9 inhib,CYP2C19 inhib,PLAP act,CYP2C9 activ
Cc1nn(C/C(C#N)=N\O)c(C)[n+]1N,1.1,-16.7,-11.8,1,1.2
COCC(C)NCc1cccc(OC)c1OC (stereo not given),0.8,7.3,21.6,1.2,0.9
CN1C(=S)SC(C)(C)C1(C)NO (stereo not given),0.9,-11.5,5.5,1.1,1.1
CC(=O)Nc1ccc(S(=O)(=O)Nc2nc3c(s2)CCCC3)cc1,0.1,42.6,90.7*,1.2,0.6
O=C(NC1CCCC1)C1CCC(=O)N1CCc1ccccc1 (stereo not given),0.6,53.9*,36.7,1,0.5
COCCn1c(C)cc(C(=O)COC(=O)CCN2C(=O)c3ccccc3C2=O)c1C,0.7,13.5,33.0,0.9,0.9
O=S(=O)(Nc1ccc(S(=O)(=O)Nc2nccs2)cc1)c1ccc2c(c1)OCCO2,1.1,67.2*,-8.1,1,0.3
O=C1CSc2ccc(C(=O)N3CCN(c4ccccn4)CC3)cc2N1,0.8,19.9,23.6,1.1,0.8
COc1cc(CC(=O)N2CCc3ccccc32)cc(OC)c1OC,0.7,15.6,26.4,1.5,0.8
COC(=O)c1cc(COc2ccc3c4c(c(=O)oc3c2)CCC4)c(C)o1,0.6,8.6,37.7,0.9,0.9
Cc1ccc(C2=[N+]([O-])C3(CCCCC/C3=N\NC(N)=S)N(O)C2(C)C)o1 (stereo not given),0.9,74.4*,12.9,0.9,0.3
Cc1nc(Nc2ccc3c(c2)OCCO3)c2oc3ccccc3c2n1,0.1,75.7*,85.1*,1.4,0.2
COCc1nnc(NS(=O)(=O)c2ccccc2)s1,1.1,30.8,-12.0,1.2,0.7
OC1CCCN(Cc2ccccc2)C1 (stereo not given),1.1,-9.1,-9.5,1.1,1.1
COc1ccc(CSc2nnc(C)n2N)cc1Br,0.6,-1.0,38.0,0.9,1
COc1ccc(-c2nc(-c3cccc(C)c3)[nH]c(=O)c2C#N)cc1,1.1,52.0*,-12.1,1.2,0.5
COc1cc(/C=N/N2C(=O)CSC2=S)ccc1O,0.9,-3.7,10.5,2.2*,1
CCOC(=O)CSC1=C(C#N)C(=O)NC2(CCCCC2)S1,0.8,60.7*,23.8,1.3,0.4
COc1ccccc1NC(=O)Nc1ncccc1C,0.9,-18.1,5.7,1,1.2
O=C(CSc1nnc(Cc2cccs2)n1Cc1ccco1)Nc1ccc(Cl)cc1Cl,0.5,61.9*,49.9,1.3,0.4
CCCn1nnc(NCc2ccc(OCc3cccs3)c(OC)c2)n1,0.5,86.4*,48.0,1.6,0.1
CCN(CC)S(=O)(=O)c1ccc(/C(O)=C(\C#N)c2nc3ccccc3n2C)cc1,1.1,20.1,-6.5,1.9,0.8
COc1ccc(CNC(=O)c2ccc3c(c2)N(C)C(=O)CS3=O)cc1 (stereo not given),1,63.6*,-3.3,1.3,0.4
C=CCn1c(Cc2cccs2)nnc1SCC(=O)Nc1ccc(C(=O)OCC)cc1,0.9,13.7,9.6,1.1,0.9
COc1ccc(NC(=S)N2CCC(c3nc4ccccc4[nH]3)CC2)c(OC)c1,0.8,59.0*,22.0,1.3,0.4
O=C(Cn1c(=O)n(-c2ccccc2)c(=O)c2sccc21)N1CCCC1,1,9.3,0.8,.,0.9
O=C(O)CC(Cc1ccccc1)c1ccc2c(c1)OCO2 (stereo not given),0.8,11.0,18.1,1,0.9
Cc1ccc(C)c2c1[nH]c1ccccc12,0.1,2.6,86.2*,0.9,1
O=C1C2C3C=CC([C@@H]2C(=O)N1Cc1cccnc1)C31CC1 (stereo not given in full),0.3,6.3,72.1*,0.9,0.9
